Gli-Sufu antag: Gli-Sufu pathway antagonists, primary screen, luciferase luminescence, Sufu-KO-LIGHT cells, uHTS; Sufu-KO-LIGHT fibroblasts, Gli luciferase reporter luminescence; inhibition, % at 5 µM; hit rate 0.74% among 340,000;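 active = inhibition above about 55%, limit read from the data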;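 also: 0% = DMSO-treated cells and 100% = wells with medium but no cells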
Beta apoptosis: inhibitors of cytokine-induced beta cell apoptosis, primary screen, luminescence; INS-1E cytokine-induced death, ATP luminescence, 48 h; percent of positive-control rescue, neutral wells zero; protection from apoptosis, % (concentration not given with the values); hit rate 0.8% among 300,000;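 active = Every replicate reaches about 75%, or at least half do and their mean reaches it too, limit read from the data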;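 also: 0% = cytokine-treated negative control wells and 100% = positive control rescue; higher means more ATP so stronger rescue from cytokine killing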
Mdm2 MdmX PPI: inhibitors of human Mdm2-MdmX association, primary screen, cell-based, luminescence, split luciferase, SaOS-2, uHTS; Protein Mdm4 (Homo sapiens) + E3 ubiquitin-protein ligase Mdm2 (Homo sapiens), …; SaOS-2 split-luciferase Mdm2/MdmX complementation; inhibition, % at 8 µM; hit rate 3% among 330,000;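 active = inhibition of at least 50% at 8 µM in the primary screen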
Target sequence (O15151 whole entry, looked up): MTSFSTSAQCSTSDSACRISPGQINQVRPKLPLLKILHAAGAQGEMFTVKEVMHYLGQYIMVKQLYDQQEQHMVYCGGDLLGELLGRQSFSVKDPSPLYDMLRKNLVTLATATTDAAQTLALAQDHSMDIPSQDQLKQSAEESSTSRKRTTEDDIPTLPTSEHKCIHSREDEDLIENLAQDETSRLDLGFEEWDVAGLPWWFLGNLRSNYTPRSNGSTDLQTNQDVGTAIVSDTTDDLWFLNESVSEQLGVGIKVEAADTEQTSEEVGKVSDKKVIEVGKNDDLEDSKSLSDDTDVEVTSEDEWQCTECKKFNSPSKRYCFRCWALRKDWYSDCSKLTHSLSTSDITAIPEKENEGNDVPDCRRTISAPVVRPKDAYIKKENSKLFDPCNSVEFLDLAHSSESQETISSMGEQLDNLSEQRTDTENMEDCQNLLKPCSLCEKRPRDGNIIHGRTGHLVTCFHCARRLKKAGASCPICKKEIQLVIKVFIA
Target sequence (Q00987 whole entry, looked up): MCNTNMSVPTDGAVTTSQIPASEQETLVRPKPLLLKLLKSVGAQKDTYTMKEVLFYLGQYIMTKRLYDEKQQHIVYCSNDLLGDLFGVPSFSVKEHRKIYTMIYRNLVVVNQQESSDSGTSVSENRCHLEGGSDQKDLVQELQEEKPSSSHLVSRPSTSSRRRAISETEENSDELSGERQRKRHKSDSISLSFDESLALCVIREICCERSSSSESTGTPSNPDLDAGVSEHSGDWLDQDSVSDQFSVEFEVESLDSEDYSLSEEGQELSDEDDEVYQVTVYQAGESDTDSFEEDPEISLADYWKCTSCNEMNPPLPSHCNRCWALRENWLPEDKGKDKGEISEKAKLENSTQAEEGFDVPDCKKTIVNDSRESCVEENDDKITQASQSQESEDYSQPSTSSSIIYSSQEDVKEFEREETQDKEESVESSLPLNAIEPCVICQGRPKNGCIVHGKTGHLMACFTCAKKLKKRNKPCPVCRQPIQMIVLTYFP
CSC inhib: cancer stem cell viability inhibitors, primary screen, luminescence. cancer stem cell-like cells viability. inhibition, % at 7.5 µM. hit rate 1.1% among 300,000; in the data active = inhibition above about 75%; tested in HMLE shEcad cells
PAX8 inh HTS: inhibitors of PAX8-driven TPO luciferase reporter, primary screen, RMG-I cells, single concentration; SteadyGlo, 24 h; hit rate 1.2% among 360,000; AID 652154, 2013; inhibition, % at 12.6 µM;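 active = mean replicate inhibition at least 60% with every replicate also reaching 60%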;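 also: luciferase light reporting Pax8 driven TPO promoter activity; plate controls were median of neutral control wells for no effect and mitoxantrone controls for full effect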
Shn3 3UTR inh: reduction of Shn3 3'UTR firefly luciferase signal, primary screen, Schnurri-3 inhibitor project, cell-based, Clone20 osteoblasts, set 2 | inhibition, % at 12.5 µM | hit rate 0.52% among 360,000 | Clone20 osteoblast Shn3 3'UTR firefly luciferase, 24 h | AID 588674, 2011;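 active = mean inhibition of at least 75% with every replicate also reaching 75%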;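 also: 0% = median of neutral control wells and 100% = pilot-screen positive control compound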
* hit, by the source's call; ? = inconclusive; . = no result given. In the library only some 4% were active in any assay of this set; here they are far more common.

SMILES	Gli-Sufu antag	Beta apoptosis	Mdm2 MdmX PPI	CSC inhib	PAX8 inh HTS	Shn3 3UTR inh
O=C(c1cccc(N2CCCC2=O)c1)N1CCN(c2ccc(F)cc2)CC1	2	-8	16	-7	-1	6
C[C@H]1CN([C@@H](C)CO)C(=O)Cc2cc(NC(=O)CCC(F)(F)F)ccc2O[C@H]1CN(C)Cc1ccc2c(c1)OCO2	.	.	.	.	63*	.
CC1(O)CC(c2ccc(Cl)cc2)=NN1C(=O)c1ccc([N+](=O)[O-])cc1 (stereo not drawn)	-24	48	32	86*	0	-7
Cc1cccc(NC2=C/C(=N/S(=O)(=O)c3cccs3)c3ccccc3C2=O)c1	34	105*	.	119*	-2	93*
C[C@H]1CN([C@@H](C)CO)C(=O)Cc2cc(NS(=O)(=O)c3ccc(Cl)cc3)ccc2O[C@H]1CN(C)Cc1ccccc1	.	.	.	.	25	.
COCCCNC(=O)[C@@]1(Cc2ccccc2N=[N+]=[N-])N=C(c2ccc(OCCCO)cc2)O[C@H]1c1ccccc1N=[N+]=[N-]	.	.	.	.	10	.
CN(C)N=Nc1nc[nH]c1C(N)=O	17	.	0	14	102*	24
COc1cccc(-c2nc(CS(=O)(=O)CC(=O)NCCCN3CC(C)CC(C)C3)c(C)o2)c1 (stereo not drawn)	44	5	11	8	118*	-20
COc1cccc(NC(=O)N2C[C@@H](O)COC[C@H]3O[C@H](CC(=O)NC4CCCC4)CC[C@@H]32)c1	.	.	.	.	-3	.
COc1ccc(CN(C)C[C@@H]2OCCCC[C@H](C)Oc3ccc(NS(=O)(=O)c4cccs4)cc3C(=O)N([C@@H](C)CO)C[C@H]2C)cc1	.	.	.	.	13	.
O=C1CC2(CCCC2)Oc2ccc(F)cc21	2	0	17	-6	11	-25
COc1cc(NC(=O)c2cnc(N)s2)cc(C(=O)Nc2cccc(C(F)(F)F)c2)c1	-4	3	35	50	57	-31
CCC(=O)N1[C@H](CO)[C@H](c2ccc(-c3ccccc3)cc2)[C@@H]1CNC(=O)COC	.	.	.	.	-2	.
C[C@H](O)C#Cc1ccc2c(c1)O[C@@H](CN(C)Cc1ccc(-c3ccccc3)cc1)[C@H](C)CN([C@H](C)CO)S2(=O)=O	.	.	.	.	94*	.
Cc1ccc(-c2[nH]c3ccccc3c2SCCNC(=O)c2ccc(S(=O)(=O)N3CCOCC3)cc2)cc1	6	28	30	23	62*	57
C[C@@H]1CCCCO[C@H](CN(C)S(=O)(=O)c2ccc(Cl)cc2)[C@H](C)CN([C@@H](C)CO)C(=O)c2cc(NS(=O)(=O)c3ccc(F)cc3)ccc2O1	.	.	.	.	83*	.
C=C(C)[C@@H]1C2=CC(C(=O)OC)=C(C[C@H](C(=C)C)[C@H]3O[C@H]3C3=C[C@H]1OC3=O)O2	.	.	.	.	.	98*
COc1cc2c(cc1NC(=O)C(Cl)Cl)-c1ccc(NC(=O)C(Cl)Cl)cc1C2	-15	.	.	.	79*	7
C[C@H](CO)N1C[C@H](C)[C@@H](CN(C)S(=O)(=O)c2ccccc2)Oc2ccc(NC(=O)Nc3cccc4ccccc34)cc2CC1=O	.	.	.	.	-11	.
CCCC(=O)Nc1ccc2c(c1)C(=O)N(C)[C@@H]1CC[C@@H](CC(=O)NCC(F)(F)F)O[C@@H]1CO2	.	.	.	.	-3	.
C=C1CCC[C@]2(C)C[C@H]3OC(=O)C(CN[C@@H](C)c4ccccc4)[C@H]3CC12 (stereo partly drawn)	40	15	.	3	27	18
CCS(=O)(=O)N1CCC2(CC1)CN[C@@H](CO)c1c2c2ccc(OC)cc2n1C	.	.	.	.	-5	.
Cc1cc(O)c(Oc2cc(C)cc(O)c2O)c(O)c1	6	-11	-3	80*	.	-16
Cc1ccc(S(=O)(=O)N(C)C[C@H]2OCCCC[C@@H](C)Oc3ccc(NC(=O)Nc4ccc(F)cc4)cc3C(=O)N([C@@H](C)CO)C[C@@H]2C)cc1	.	.	.	.	45	.
CC(=O)OC1COC(OC2C(O)C(C)OC(OC3C(OC4CCC5(C)C(CCC6(C)C5CC=C5C7CC(C)(C)CCC7(C(=O)O)CCC56C)C4(C)CO)OCC(O)C3O)C2O)C(O)C1OC(C)=O (stereo not drawn)	.	107*	17	-3	.	.
SMILES	Gli-Sufu antag	Beta apoptosis	Mdm2 MdmX PPI	CSC inhib	PAX8 inh HTS	Shn3 3UTR inh
C[C@H]1CCCCO[C@@H](CN(C)Cc2ccc(C(=O)O)cc2)[C@@H](C)CN([C@@H](C)CO)C(=O)c2cc(NS(=O)(=O)c3cccs3)ccc2O1	.	.	.	.	-8	.
COc1ccc2c3c([nH]c2c1)[C@@H](CO)N(C(=O)C1CCCC1)CC31CN(Cc2nccs2)C1	.	.	.	.	0	.
Cn1c(CCN2CCN(c3ccccn3)CC2)nc2cc(NS(=O)(=O)c3ccccc3)ccc21	33	3	23	7	72*	49
CCN1/C(=C/C(C)=O)Sc2ccc(OC)cc21	-3	-1	24	-4	.	-3
Cc1ccc(CN2C3=NCCCN3c3ccccc32)cc1	16	2	21	-1	.	41
CSc1ccccc1C(=O)Nc1nc2ccccc2[nH]1	-61	6	-40	1	-95	-59
C#CCN(C[C@@H]1[C@@H](OC(=O)NC2CCCC2)[C@@H](OC(=O)NC2CCCC2)Cn2c(=O)ccc(=O)n21)S(=O)(=O)c1ccc(C)cc1	.	.	.	.	96*	94*
COc1ccc(CCCC(=O)N/N=C/c2cccc(OC)c2O)cc1C	-3	-1	44	113*	29	?
O=C1c2cccc(OCC(=O)N3CCCc4ccccc43)c2CCN1Cc1ccccc1	-15	8	30	88*	1	-17
CC(C)C(=O)N1CCN(c2ccc(NC(=O)c3ccc([N+](=O)[O-])o3)cc2Cl)CC1	18	.	.	.	88*	96*
COc1ccc(CN(C)C[C@@H]2OCCCC[C@@H](C)Oc3ccc(NS(=O)(=O)c4cn(C)cn4)cc3C(=O)N([C@H](C)CO)C[C@@H]2C)cc1	.	.	.	.	-18	.
COC(=O)c1ccc2c(c1O)C(=O)c1ccccc1C2=O	-36	16	5	96*	.	-22
NNc1nc(-c2ccccc2)cc(-c2ccccc2)n1	-12	37	45	80*	2	3

Screening results (PubChem BioAssay)
